Shown are actives, neighbours in structure and some others; about 3.2% of the full set was active somewhere.
15-hLO-2 inh – 15-hLO-2 (ALOX15B) enzyme inhibition. 0.56% of 110,000 active. O15296. purified 15hLO-2, xylenol orange hydroperoxide absorbance. Potency, µM (titrated, usually from 57.1 µM), usual class: inhibitors; also: nearly all actives have a fitted effect of over 60% in size
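Enzyme 50 nM, AA 45 uM, 25 mM Hepes pH 7.5 + 0.01% Triton X-100; cpd preinc 15 min RT, rxn 90 min RT; stop/detect with 200 uM XO + 300 uM Fe(II) in 50 mM H2SO4, 30 min; A573/A405.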
CRE Fsk mod – modulators of forskolin-stimulated CRE signaling in CHO cells; CHO CRE-bla reporter (cAMP response element driving beta-lactamase), forskolin EC10, beta-lactamase ratio; Potency, µM (series often up to 38.2 µM), most hits filed as activators; 2.5% of 71,000 active; active = well fitted activation curve with a large enough effect in the signal ratio, with a control signal flat, not every such curve was filed as active; inconclusive = small, poorly fitted or top-dose-only effect, or effect the other way, or a change in a side signal; the % refers to the signal ratio
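qHTS titration format; CRE-bla CHO reporter; stimulus EC10 NKH 477, a water-soluble forskolin. Read: CCF4 460/530 nm ratio. Potency expressed as AC50 for activators or inhibitors.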
ERK AVP block – blocks ERK signaling stimulated by vasopressin. 0.99% of 72,000 active. Potency, µM (top dose mostly 57.5 µM), hits mostly inhibitors. HEK293-V1b, vasopressin-stimulated pERK AlphaScreen. AID 995; also: nearly all actives have a fitted effect of over 55% in size
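qHTS, compounds titrated on V1b-expressing HEK293 cells. Preincubation 30 min at 37C, vasopressin 25 nM for 5 min, lysis 10 min, bead incubation 5 hr at room temperature.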
ALOX15 inhib – inhibitors of human 15-lipoxygenase (ALOX15) | P16050 | Potency, µM (titrated, usually from 57.1 µM), usual class: inhibitors | 1.4% of 74,000 active | purified 15hLO-1, xylenol orange hydroperoxide absorbance; also: nearly all actives have a fitted effect of over 55% in size
Target sequence (P16050 whole entry, looked up): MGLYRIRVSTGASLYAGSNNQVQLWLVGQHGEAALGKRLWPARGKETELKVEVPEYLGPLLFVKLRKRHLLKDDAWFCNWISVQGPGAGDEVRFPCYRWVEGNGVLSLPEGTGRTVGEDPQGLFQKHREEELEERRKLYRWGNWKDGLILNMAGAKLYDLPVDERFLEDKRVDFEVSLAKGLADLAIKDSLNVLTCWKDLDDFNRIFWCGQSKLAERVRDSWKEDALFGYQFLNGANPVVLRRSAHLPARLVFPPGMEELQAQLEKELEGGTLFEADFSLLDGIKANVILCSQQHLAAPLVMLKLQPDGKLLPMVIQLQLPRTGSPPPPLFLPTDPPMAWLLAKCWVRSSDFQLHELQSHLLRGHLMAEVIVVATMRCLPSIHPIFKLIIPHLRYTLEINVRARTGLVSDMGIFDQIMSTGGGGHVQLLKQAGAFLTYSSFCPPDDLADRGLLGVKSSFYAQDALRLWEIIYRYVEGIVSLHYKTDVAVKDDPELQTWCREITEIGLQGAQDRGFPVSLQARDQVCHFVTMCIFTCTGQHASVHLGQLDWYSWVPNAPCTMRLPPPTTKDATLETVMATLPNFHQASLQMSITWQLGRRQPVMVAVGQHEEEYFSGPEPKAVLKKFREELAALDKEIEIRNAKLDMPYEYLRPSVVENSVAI
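Purified human 15hLO-1 (40 nM final) in 25 mM Hepes pH 7.5, 0.01% Triton X-100 was preincubated with compound 15 min at room temperature, then reacted 6 min with 50 uM arachidonic acid; hydroperoxide detected by Fe-XO, 573/405 nm absorbance ratio.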
A number is an active result; ! = not active in a repeat; [ ] = dose if it differs, or a comment. Unless noted, calls follow the shape of the dose curve; as a rule, active = well fitted inhibition curve with a large enough effect; inconclusive = small, poorly fitted or top-dose-only effect; inactive = no such curve, though single readings can be large or run the other way.

Screening CCN(CC)CCNC(=O)CCn1c(=S)[nH]c2cc3c(cc2c1=O)OCO3 returned 15-hLO-2 inh inactive, CRE Fsk mod inconclusive, ERK AVP block inactive and ALOX15 inhib inactive.
Screening COCCn1c(=O)c(-c2cccc(C#N)c2)nc2cnc(N3CCNCC3)nc21 returned 15-hLO-2 inh inactive, CRE Fsk mod inconclusive, ERK AVP block inactive and ALOX15 inhib inconclusive.
For C=CCNc1ncnc2c1[nH]c1ccc(C)cc12 the results were 15-hLO-2 inh inactive[2.29 µM], CRE Fsk mod inactive, ERK AVP block 31.6µM and ALOX15 inhib inactive.
O=C(O)CNC(=O)c1ccccc1O was read as 15-hLO-2 inh inactive[11.4 µM], CRE Fsk mod inactive[7.6 µM], ERK AVP block inactive[11.5 µM] and ALOX15 inhib inactive[11.4 µM].
`COc1cccc(Cn2c(=O)c(-c3cccc(C#N)c3)nc3cnc(N4CCOCC4)nc32)c1` gave 15-hLO-2 inh inactive, CRE Fsk mod 0.5µM, ERK AVP block inactive and ALOX15 inhib inactive.
For Cc1ccc2ccccc2c1[N+](=O)[O-] the results were 15-hLO-2 inh inactive, CRE Fsk mod inactive, ERK AVP block inactive and ALOX15 inhib inactive.
CCCC[C@@H]1CN2[C@H](c3ccc(Br)cc3)[C@@H](C)CC[C@H]2C(=O)O1 was read as ERK AVP block inactive[11.5 µM] and ALOX15 inhib inactive[11.4 µM].
Screening C=C(CC(=O)OC)C[C@]1(CC(=O)OC)CC2(CC=C(C)C)C(=O)C(C(=O)c3ccccc3)=C(OC(=O)c3ccc(Br)cc3)C(CC=C(C)C)(C1)C2=O (some centres not stated) returned ERK AVP block inactive[11.5 µM] and ALOX15 inhib inactive[11.4 µM].
Screening CCCc1cc(C(N)=O)c(NC(=O)C2CCCO2)s1 (configuration not stated) returned 15-hLO-2 inh inactive, CRE Fsk mod inactive, ERK AVP block inactive and ALOX15 inhib 25.1µM.
CC(C)n1c2ccccc2c2nc3ccccc3nc21 was read as 15-hLO-2 inh inactive, CRE Fsk mod 1.58µM, ERK AVP block inactive and ALOX15 inhib inactive.
Screening Clc1ccc2nc(-c3ccccc3)[nH]c2c1 returned 15-hLO-2 inh inactive, ERK AVP block 25µM and ALOX15 inhib inactive.
For Cc1nn(-c2ccccn2)c2nc(-c3cccs3)cc(C(=O)N3CCOCC3)c12 the results were 15-hLO-2 inh inactive, CRE Fsk mod 3.16µM, ERK AVP block inactive and ALOX15 inhib inactive.
`CC(C)Sc1nc2c(cnn2-c2ccc(F)cc2)c(=O)[nH]1` gave 15-hLO-2 inh inactive, CRE Fsk mod 3.16µM and ALOX15 inhib inactive.
CCC1CO1 (configuration not stated) was read as 15-hLO-2 inh inactive, CRE Fsk mod inactive, ERK AVP block inactive and ALOX15 inhib inactive.
`Nc1nccc(Nc2ccc(S(N)(=O)=O)cc2)n1` gave 15-hLO-2 inh inactive[11.4 µM], CRE Fsk mod inactive[7.6 µM], ERK AVP block inactive[11.5 µM] and ALOX15 inhib inactive[11.4 µM].
Screening CCn1cc(C(=O)NCC(=O)OC)c2cc(OC)c(OC)cc2c1=O returned 15-hLO-2 inh inactive, CRE Fsk mod inconclusive, ERK AVP block inactive and ALOX15 inhib inactive.
C=CC(C)(O)CC/C=C(\C)CCC=C(C)C (configuration not stated) was read as 15-hLO-2 inh inactive, ERK AVP block inactive and ALOX15 inhib 12.6µM.
O=C(c1cccc(F)c1)N1CCC2(CC1)CN(c1ccccc1)C2 was read as 15-hLO-2 inh inactive, CRE Fsk mod inactive, ERK AVP block inactive and ALOX15 inhib inactive.
For COc1ncc2nc(-c3ccc(F)cc3)c(=O)n(C[C@H]3CCCO3)c2n1 the results were 15-hLO-2 inh inactive, CRE Fsk mod inconclusive, ERK AVP block inactive and ALOX15 inhib inactive.
Screening CCNc1ncc2ncc(=O)n(C[C@H]3CCCO3)c2n1 returned 15-hLO-2 inh inactive, CRE Fsk mod inactive, ERK AVP block inactive and ALOX15 inhib inactive.
Cc1c(=O)n(OCc2ccccc2)c2ccccc2[n+]1[O-] was read as 15-hLO-2 inh inactive, CRE Fsk mod inconclusive, ERK AVP block inactive and ALOX15 inhib inactive[11.4 µM].
Screening Cc1nc2sccn2c1P(c1c(C)nc2sccn12)c1c(C)nc2sccn12 returned 15-hLO-2 inh 25.1µM, CRE Fsk mod inactive, ERK AVP block inactive and ALOX15 inhib inactive.
Screening CCN(CC)S(=O)(=O)c1ccc(Nc2nc3ccccc3n3nnnc23)cc1 returned 15-hLO-2 inh inactive, CRE Fsk mod 5µM, ERK AVP block inactive and ALOX15 inhib inconclusive.
For O=C(Nc1cccc2ccccc12)N1CCN(Cc2ccccc2)CC1 the results were 15-hLO-2 inh inactive, CRE Fsk mod inactive, ERK AVP block inactive and ALOX15 inhib 0.631µM.
N#Cc1cccc(-c2nccc(NCc3cccnc3)n2)c1 was read as 15-hLO-2 inh inactive, CRE Fsk mod inconclusive, ERK AVP block 16µM and ALOX15 inhib inconclusive.
For COc1cc(Sc2ccc(C)cc2)c(OC)cc1N the results were 15-hLO-2 inh 10µM, CRE Fsk mod inactive, ERK AVP block inconclusive and ALOX15 inhib inconclusive.
`Oc1ccc(-c2nc3ncccn3c2Nc2ccc3c(c2)OCO3)cc1` gave 15-hLO-2 inh inactive, CRE Fsk mod inconclusive, ERK AVP block inconclusive and ALOX15 inhib 10µM.
Screening CC(=O)N(c1ccc2oc(=O)sc2c1)S(=O)(=O)c1ccccc1 returned 15-hLO-2 inh inactive, CRE Fsk mod inactive, ERK AVP block inactive and ALOX15 inhib 15.8µM.
Cc1ccc(NS(=O)(=O)c2ccc(NC(=O)c3ccc(Br)o3)cc2)c(C)c1 was read as 15-hLO-2 inh inactive[11.4 µM], CRE Fsk mod inconclusive, ERK AVP block inconclusive and ALOX15 inhib 16µM.
Cc1cc(Nc2ccc(N=Nc3ccc(O)c4ncccc34)cc2)nc(C)n1 was read as 15-hLO-2 inh inactive[11.4 µM], CRE Fsk mod inactive[7.6 µM], ERK AVP block inactive[11.5 µM] and ALOX15 inhib inactive[11.4 µM].
CCNc1ncc2nc(C)c(=O)n(Cc3cccc(OC)c3)c2n1 was read as 15-hLO-2 inh inactive, CRE Fsk mod 10µM, ERK AVP block inconclusive and ALOX15 inhib inactive.
O=c1oc2c(CN3CCOCC3)c(O)ccc2c2c1CCCC2 was read as 15-hLO-2 inh inactive, CRE Fsk mod 10µM, ERK AVP block inactive and ALOX15 inhib inactive.
Screening Cc1ccc(O)c(-c2cc(-c3ccccc3C)[nH]n2)c1 returned 15-hLO-2 inh inactive, CRE Fsk mod inconclusive, ERK AVP block inactive and ALOX15 inhib 15.8µM.
CN(C)Cc1c(O)ccc2c3c(c(=O)oc12)CCCCC3 was read as 15-hLO-2 inh inactive.
`CCN(CC)CCCC(C)n1c(-c2ccccc2)nc2c(NCc3ccccc3)nc(C)nc21` (configuration not stated) gave 15-hLO-2 inh inactive, CRE Fsk mod inactive, ERK AVP block inactive and ALOX15 inhib inconclusive.
For COc1cc(O)c2c(O)c3c(c4c2c1[C@@]1(C4)C(C)=CCCC1(C)C)[C@H](O)[C@@]1(O)CC(=O)C(C(N)=O)=C(O)[C@]1(O)C3=O the results were 15-hLO-2 inh inconclusive, CRE Fsk mod inconclusive, ERK AVP block inactive[11.5 µM] and ALOX15 inhib inconclusive.
`CCOCCOC(=O)c1cccc(NC(=O)OCC)c1` gave 15-hLO-2 inh inactive, CRE Fsk mod inactive, ERK AVP block inactive and ALOX15 inhib inactive.
`Cc1nc(NCCNC(=O)c2ccco2)c2c(C)c(C)sc2n1` gave 15-hLO-2 inh inactive, CRE Fsk mod 5µM, ERK AVP block inconclusive and ALOX15 inhib inactive.
`CC(C)=CCC/C(C)=C/CC/C(C)=C/CO` gave 15-hLO-2 inh inactive, ERK AVP block inactive and ALOX15 inhib inconclusive.
`CCCC(=O)N(c1ccc2oc(=O)sc2c1)S(=O)(=O)c1cccs1` gave 15-hLO-2 inh inactive, CRE Fsk mod inactive, ERK AVP block inactive and ALOX15 inhib 15.8µM.
For COCCN(CCOC)Cc1c(O)ccc2c3c(c(=O)oc12)CCC3 the results were 15-hLO-2 inh inactive, CRE Fsk mod 12.6µM, ERK AVP block inactive and ALOX15 inhib inactive.

Assay outcomes (PubChem)
